Rango release inh = inhibition of RanGTP-driven Rango-importin beta dissociation; 340,000 tested, 0.071% active; O95149+P62826; Biochemical FRET Rango-importin beta, RanGTP-induced dissociation; AID 540253; Potency, µM (titrated, usually from 46.1 µM), inactives show top-dose activity change, negative = inhibition; calls by dose curve; also: potency is read from the fitted curve at half-maximal effect; % of control where 0% means no effect; nearly all actives have a fitted effect of over 45% in size
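FRET read at 45 min, room temperature: inhibitors block the CFP/YFP signal rise when RanGTP (0.6 uM Ran, 2 mM GTP, 0.2 uM RCC1) frees Rango (0.1 uM) from importin beta (0.25 uM). Pre-read after 5 min compound exposure flags interference.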
Rango-impB inh = Rango-importin beta binding inhibition. 340,000 tested, 0.031% active. Rango CFP/YFP FRET sensor + importin beta, 45 min. Potency, µM (highest dose often 92.2 µM), for the others: at the top dose inhibition of complex formation; calls by dose curve;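 also: potency is read from the fitted curve at half-maximal effect; 0% = DMSO wells and 100% = buffer wells lacking importin beta; nearly all actives have a fitted effect of over 15% in size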
Target sequence (Q14974 whole entry, looked up): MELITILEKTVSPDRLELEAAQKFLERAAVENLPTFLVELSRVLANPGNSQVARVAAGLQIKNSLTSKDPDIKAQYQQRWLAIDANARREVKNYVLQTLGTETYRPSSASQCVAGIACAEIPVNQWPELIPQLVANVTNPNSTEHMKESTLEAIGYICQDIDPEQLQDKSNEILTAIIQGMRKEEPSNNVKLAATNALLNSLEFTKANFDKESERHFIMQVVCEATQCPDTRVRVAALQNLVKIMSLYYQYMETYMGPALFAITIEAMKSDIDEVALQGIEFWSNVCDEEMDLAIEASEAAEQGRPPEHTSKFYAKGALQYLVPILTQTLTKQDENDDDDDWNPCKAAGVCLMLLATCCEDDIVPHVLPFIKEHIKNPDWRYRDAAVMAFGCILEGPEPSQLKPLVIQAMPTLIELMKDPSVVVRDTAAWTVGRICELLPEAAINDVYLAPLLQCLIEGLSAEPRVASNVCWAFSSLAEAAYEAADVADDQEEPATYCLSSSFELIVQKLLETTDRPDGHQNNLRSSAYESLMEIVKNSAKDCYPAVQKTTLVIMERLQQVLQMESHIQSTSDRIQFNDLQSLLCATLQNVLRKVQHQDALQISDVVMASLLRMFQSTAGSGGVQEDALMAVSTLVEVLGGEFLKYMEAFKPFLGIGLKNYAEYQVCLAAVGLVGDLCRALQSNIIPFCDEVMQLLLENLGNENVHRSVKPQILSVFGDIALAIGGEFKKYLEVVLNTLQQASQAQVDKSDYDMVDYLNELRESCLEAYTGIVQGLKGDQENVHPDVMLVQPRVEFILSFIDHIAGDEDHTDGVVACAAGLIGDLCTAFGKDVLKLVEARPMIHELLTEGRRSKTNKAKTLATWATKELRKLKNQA
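Inhibition scored from the CFP 486 nm/YFP 530 nm FRET ratio 45 min after adding 0.125 microM importin beta to 50 nM Rango biosensor preincubated 5 min with compound (room temperature, PBS with DTT, Tween-20, BSA). No-importin wells as positive control.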
KAT2A inh = inhibitors of human GCN5L2 histone acetyltransferase. Q92830. GCN5L2 HAT assay, ThioGlo1 CoA-SH fluorescence. Potency, µM (titrated, usually from 58.9 µM), without a hit: at the highest dose activity change, negative = inhibition, hits mostly inhibitors. 390,000 tested, 0.21% active. AID 504327; also: potency is read from the fitted curve at half-maximal effect; % is scaled to controls: 0 for no effect and ±100 for the full control effect
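Titration-based screen in which CoA formation is detected via maleimide probe ThioGlo1 (50uM) turning fluorescent on thiol reaction; substrates H3(1-25) 75uM and acetyl-CoA 70uM, GCN5L2 20nM, 20 min incubation at room temperature.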
PI5P4Ka inh = blocks human PI5P4K alpha kinase activity; PI5P4Kalpha enzyme, ADP-Glo luminescence, 60 min; stronger effect = lower value; max response, %; 330,000 tested, 1.2% active; AID 652105; active = max response of -50% or lower; inconclusive = between -30% and -50%; inactive = -30% or higher; also: value at the top dose of about 77 µM; % is scaled to controls: 0 for no effect and ±100 for the full control effect
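Human PI5P4Kalpha with substrate in 0.038 M HEPES pH 7.4, 0.28 mM EGTA, 0.1% CHAPS, 5% DMSO; reaction started with 5 microM ATP (final), 60 min at room temperature. ADP formed read by ADP-Glo luminescence.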
VDR inh = inhibitors of human vitamin D receptor. P11473. VDR-SRC2-3 peptide fluorescence polarization, 2 h. Potency, µM, without a hit: max response, negative = inhibition, hits mostly inhibitors. 400,000 tested, 0.93% active; also: potency is read from the fitted curve at half-maximal effect; % is scaled to controls: 0 for no effect and ±100 for the full control effect
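Two reagent solutions held at 4 deg C in the dark were dispensed, compounds pinned at 23 nl, and the mixture incubated 2 h at room temperature. Read-out: fluorescence polarization of VDR–SRC2-3 peptide binding.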
PLK1 PBD inh = inhibitors of human PLK1 polo-box domain binding. P53350. AID 720504. Potency, µM, without a hit: max response, negative = inhibition, most hits filed as inhibitors. 360,000 tested, 2.8% active. Plk1 PBD binding of FITC phosphopeptide, fluorescence polarization; also: potency is read from the fitted curve at half-maximal effect; series mostly up to about 57 µM; % is scaled to controls: 0 for no effect and ±100 for the full control effect; nearly all actives have a fitted effect of over 65% in size
The depositor's hits bear a star; ? = inconclusive; nt = no result given. A selection: hits, their analogues and other compounds. The true share with any hit is near 3.6%. Unless noted, calls follow the shape of the dose curve; as a rule, active = well fitted curve in the direction sought with a large enough effect; inconclusive = small, poorly fitted or top-dose-only effect, or another doubt; inactive = no such curve, though single readings can be large; an effect the other way counts as inactive or inconclusive.

SMILES	Rango release inh	Rango-impB inh	KAT2A inh	PI5P4Ka inh	VDR inh	PLK1 PBD inh
COc1ccccc1-n1c(/C=C/c2c(C)n(C)c3ccccc23)nc2ccccc2c1=O	nt	nt	-9.5%	nt	?	nt
O=C(O)c1ccccc1NS(=O)(=O)c1cccc(-n2sc3ccccc3c2=O)c1	11.2%	-1.8%	0.447µM*	-96.7*	10µM*	3.36µM*
C=CCn1c(SCc2ccc3c(c2)OCO3)nc2scc(-c3ccco3)c2c1=O	-8.9%	3.4%	-0.6%	-62.5*	-5.5%	-20.7%
CCCCN1C(=S)SC(C)(C)C1/[N+]([O-])=C/c1cccnc1 (stereo not drawn)	-6.8%	5.0%	-5.5%	3.9	-2.4%	-14.1%
O=C(C(=O)N1CCN(c2cccc(Cl)c2)CC1)N1CCCCC1	?	-3.2%	-1.6%	-2.9	2.4%	-16.8%
Cc1ccc(N2CC(NC(=O)Cc3cccs3)CC2=O)cc1C (stereo not drawn)	nt	nt	3.7%	nt	-3.0%	nt
O=C(COC(=O)c1ccncc1)Nc1cccc(Cl)c1	?	0.4%	0.9%	-28.5	-18.9%	21.2µM*
COc1cc(NC(=O)c2nc3cc(C)c(C)cc3n(C)c2=O)cc(OC)c1OC	nt	nt	-2.5%	nt	-2.0%	nt
COc1cc(CN(C(=O)COc2ccccc2)c2ccccn2)cc(OC)c1OC	nt	nt	-11.7%	nt	-2.6%	nt
CCCCn1c(NC(=O)c2ccc(Br)o2)c(S(=O)(=O)c2ccccc2)c2nc3ccccc3nc21	?	?	-4.3%	nt	?	25.1µM*
Cn1c(=O)c2c([nH]c(=S)n2Cc2ccc(Cl)cc2)n(C)c1=O	-3.6%	-0.8%	?	-5.5	79.4µM*	10.6µM*
CC(C)(C)OC(=O)N[C@@H](Cc1ccccc1)c1nnc(S(=O)(=O)Cc2cccc(F)c2)o1	-5.0%	-2.6%	-6.7%	-0.4	11.2µM*	5.97µM*
Cc1ccc(CNC(=O)c2ccc3c(c2)c(C)c(C)n3Cc2ccc(Cl)cc2)o1	nt	nt	3.9%	nt	-1.1%	nt
Cc1ccc(C(=O)NCc2ccc3c(c2)CCN3C(=O)c2ccc(C)cc2)cc1	nt	nt	-5.7%	nt	10.3%	nt
Cc1cccc(NC(=O)C2CCN(c3ncnc4c3nc3n4CCCCC3)CC2)n1	2.1%	0.7%	-6.1%	-0.2	-24.0%	26.7µM*
CCSC1(SCC)N=C(N)C2(C#N)C(c3ccc(OC)c(OC)c3OC)C12C#N (stereo not drawn)	-11.4%	-1.1%	19.1%	-4.5	?	13.4µM*
COc1ccc(C(=O)C=Cc2ccc(OCc3ccccc3)c(OC)c2)cc1OC	nt	nt	nt	3.6	nt	-8.7%
COc1ccc(Br)cc1C1C(C(=O)Nc2ccc(C)cc2C)=C(C)Nc2ncnn21 (stereo not drawn)	nt	nt	-4.4%	nt	10.2%	nt
CCOC(=O)c1cc(CC)sc1NC(=O)c1cccc(N2C(=O)CCC2=O)c1	7.9%	-1.1%	-19.3%	-3.0	-23.4%	-0.9%
O=C(Cn1c(=O)n2nc(-c3cccc(F)c3)nc2c2ccccc21)N1CCN(c2ccccc2F)CC1	nt	nt	-0.8%	nt	0.9%	nt
CCN(CC)C(=S)SCC(=O)Nc1ccc(F)cc1	-13.8%	-1.1%	3.55µM*	0.0	-3.3%	-28.2%
COc1ccc(NC(=O)c2c(-c3ccc(C)cc3)nnc3ccccc23)c(OC)c1	nt	nt	12.8%	nt	10.6%	nt
O=C(OC1CCCCC1)c1ccc2c(c1)C1C=CCC1C(C(=O)O)N2 (stereo not drawn)	nt	nt	20µM*	nt	nt	nt
CCSC(=O)N=Nc1ccc(O)cc1	23.9%	7.3%	nt	?	?	26.7µM*
CCOC(=O)c1c(-c2ccc(OCC)cc2)csc1NC(=O)CCN1C(=O)c2ccccc2C1=O	nt	nt	-1.1%	nt	nt	nt
